Experimental data reported in PubChem BioAssay (NCATS).
Results filed as inconclusive are left out. Calls of active or inactive are those of the source. Unless noted, calls follow the shape of the dose curve; as a rule, active = well fitted curve in the direction sought with a large enough effect; inconclusive = small, poorly fitted or top-dose-only effect, or another doubt; inactive = no such curve, though single readings can be large; an effect the other way counts as inactive or inconclusive.

Columns and labels:
CASKI = test: Primary qHTS to identify gynecologic anti-cancer compounds using libraries of approved drugs and bioactive compounds (AID 1345084); conditions: Gynecologic cancer cell panel viability, ATPlite luminescence, 48 h; series mostly up to 57.5 µM; also: nearly all actives have a fitted effect of over 55% in size; also: potency is read from the fitted curve at half-maximal effect
Outline: (§1)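 Five-point cytotoxicity, 48 h drug exposure at 37 C, 5% CO2, on cells seeded 16 h beforehand. ATP content read by ATPlite luminescence.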

Es-2 = test: as above; conditions: Gynecologic cancer cell panel viability, ATPlite luminescence, 48 h; series mostly up to 57.5 µM
Outline: as §1

HeLa = test: as above; conditions: Gynecologic cancer cell panel viability, ATPlite luminescence, 48 h; series mostly up to 57.5 µM
Outline: as §1

Hek293T = test: as above; conditions: Gynecologic cancer cell panel viability, ATPlite luminescence, 48 h, control line for the selectivity index; series mostly up to 57.5 µM
Outline: as §1

JEG-3 = test: as above; conditions: Gynecologic cancer cell panel viability, ATPlite luminescence, 48 h; series mostly up to 57.5 µM
Outline: as §1

OV90 = test: as above; conditions: Gynecologic cancer cell panel viability, ATPlite luminescence, 48 h; series mostly up to 57.5 µM
Outline: as §1

PA-1 = test: as above; conditions: Gynecologic cancer cell panel viability, ATPlite luminescence, 48 h; series mostly up to 57.5 µM
Outline: as §1

SKOV3 = test: as above; conditions: Gynecologic cancer cell panel viability, ATPlite luminescence, 48 h; series mostly up to 57.5 µM
Outline: as §1

Tov-21-G = test: as above; conditions: Gynecologic cancer cell panel viability, ATPlite luminescence, 48 h; series mostly up to 57.5 µM
Outline: as §1

Tov112D = test: as above; conditions: Gynecologic cancer cell panel viability, ATPlite luminescence, 48 h; series mostly up to 57.5 µM
Outline: as §1

[1] = Drug repurposing screens with cells derived from glioblastoma tumor samples (AID 1345199); conditions: GBM patient neurospheres viability, ATP luminescence, 48 h; also: nearly all actives have a fitted effect of over 40% in size; also: potency is read from the fitted curve at half-maximal effect; as to activity, negative = cell killing: % is scaled to controls: 0 for no effect and ±100 for the full control effect
Outline: (§2)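 Primary testing used CD133+ neurospheres from four GBM patients, seven concentrations, 48 h exposure and ATP-based viability; confirmation added three slower-growing patient lines.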

astro = test: as above; conditions: viability, ATP luminescence, 48 h; series mostly up to 45.9 µM
Outline: as §2

CAOV3 = test: Primary qHTS to identify gynecologic anti-cancer compounds using libraries of approved drugs and bioactive compounds (AID 1345084); conditions: Gynecologic cancer cell panel viability, ATPlite luminescence, 48 h; series mostly up to 57.5 µM; also: nearly all actives have a fitted effect of over 55% in size; also: potency is read from the fitted curve at half-maximal effect
Outline: as §1

[2] = qHTS assay to identify inhibitors of the type 1 interferon - major histocompatibility complex class I in skeletal muscle: Counter screen cell viability and HiBit confirmation (AID 1347412); conditions: iHSKM muscle cells + IFN-b, HiBiT or CellTiter-Glo, 24 h; Potency: HiBiT unless noted; Viability, at 45.9 µM (top of the series); also: nearly all actives have a fitted effect of over 60% in size; also: potency is read from the fitted curve at half-maximal effect
Outline: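 Luminescence read-out: Nano-Glo HiBiT lytic signal from C-terminally HiBiT-tagged HLA-B in CRISPR-edited human myoblasts, plus CellTiter Glo ATP as viability counter screen. IFN-beta 4.0 ng/ml; 24 hrs treatment at 37 C, 5% CO2.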

[3] = qHTS assay for small molecule activators of the human pregnane X receptor (PXR) signaling pathway (AID 720659; call rule not given here; also: 0% is about no effect)
[4] = target: Nuclear receptor subfamily 1 group I member 2 (Rattus norvegicus) (UniProt Q9R1A7); test: qHTS assay for small molecule activators of the rat pregnane X receptor (rPXR) signaling pathway (AID 651751; call rule not given here; also: 0% is about no effect); conditions: rPXR reporter cells, luciferase (One-Glo), 24 h
Chain of Nuclear receptor subfamily 1 group I member 2 (Rattus norvegicus) (Q9R1A7 whole entry, looked up): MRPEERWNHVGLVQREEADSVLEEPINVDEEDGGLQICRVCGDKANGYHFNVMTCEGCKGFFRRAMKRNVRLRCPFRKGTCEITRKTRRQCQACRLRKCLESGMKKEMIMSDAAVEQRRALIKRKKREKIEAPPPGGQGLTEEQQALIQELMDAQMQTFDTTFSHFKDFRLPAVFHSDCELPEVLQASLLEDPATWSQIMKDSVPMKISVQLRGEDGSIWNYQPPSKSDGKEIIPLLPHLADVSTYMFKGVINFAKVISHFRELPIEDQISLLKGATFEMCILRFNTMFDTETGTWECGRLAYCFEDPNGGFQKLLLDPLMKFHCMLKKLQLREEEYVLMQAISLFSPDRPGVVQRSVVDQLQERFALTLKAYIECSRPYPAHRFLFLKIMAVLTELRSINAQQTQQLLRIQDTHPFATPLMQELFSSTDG

[5] = at 20 µM (top of the series), tumour line C
[6] = at 21.2 µM (top of the series), tumour line B
[7] = at 45.9 µM (top of the series), tumour line B
[8] = at 45.9 µM (top of the series), tumour line D
[9] = at 46 µM (top of the series), tumour line A
[10] = at 46.1 µM (top of the series), tumour line C

CN(C(=O)CN(CCO)CC(=O)N(C)C(C)(C)Cc1ccccc1)C(C)(C)Cc1ccccc1
inactive: Potency (CASKI) | Potency (Es-2) | Potency (HeLa) | Potency (Hek293T) | Potency (JEG-3) | Potency (OV90) | Potency (PA-1) | Potency (SKOV3) | Potency (Tov-21-G) | Potency (Tov112D) | activity, negative = cell killing [1, 5] 7.73% | activity, negative = cell killing [1, 6] -8.65% | activity, negative = cell killing ([1]; at 21.2 µM (top of the series), tumour line D) -0.577% | Potency (astro)
active: Potency ([1]; tumour line A) 10 µM

CCOc1ccc(Cc2nccc3cc(OCC)c(OCC)cc23)cc1OCC
active: Potency (OV90) 7.08 µM | Potency (SKOV3) 2.24 µM
inactive: Potency (CAOV3) | Potency (HeLa) | Potency (JEG-3) | Potency (Tov-21-G) | activity, negative = cell killing [1, 5] 6.5%

Oc1ccc(Cl)cc1Sc1cc(Cl)ccc1O
active: Potency (astro) 7.94 µM
inactive: Potency (CAOV3) | Potency (CASKI) | Potency (OV90) | Potency (SKOV3)

C[C@H]1C[C@H]2[C@@H]3CCC4=CC(=O)C=C[C@]4(C)[C@@]3(Cl)[C@@H](O)C[C@]2(C)[C@@]1(O)C(=O)CO
inactive: Potency (CASKI) | Potency (Es-2) | Potency (HeLa) | Potency (Hek293T) | Potency (JEG-3) | Potency (OV90) | Potency (PA-1) | Potency (SKOV3) | Potency (Tov-21-G) | Potency (Tov112D) | activity, negative = cell killing [1, 7] -17% | activity, negative = cell killing [1, 8] -11.6% | activity, negative = cell killing [1, 9] -29.5% | activity, negative = cell killing [1, 10] -24.3% | Potency (astro) | Potency [2] | outcome [3]

CC(C)=CCC1C(=O)N(c2ccccc2)N(c2ccccc2)C1=O
inactive: Potency (CASKI) | Potency (Es-2) | Potency (HeLa) | Potency (Hek293T) | Potency (JEG-3) | Potency (OV90) | Potency (PA-1) | Potency (SKOV3) | Potency (Tov-21-G) | Potency (Tov112D) | activity, negative = cell killing [1, 10] 3.79% | Potency (astro)

CC(=O)Oc1ccc(C(c2ccc(OC(C)=O)cc2)c2ccccn2)cc1
inactive: Potency (CAOV3) | Potency (Es-2) | Potency (Hek293T) | Potency (JEG-3) | Potency (PA-1) | Potency (SKOV3) | activity, negative = cell killing [1, 7] -5.88% | activity, negative = cell killing [1, 8] -3.54% | activity, negative = cell killing [1, 9] -29.3% | max response [4] -3.28%

O=C(N/N=C/c1ccccc1O)c1ccncc1
inactive: Potency (CAOV3) | Potency (HeLa) | Potency (Hek293T) | Potency (JEG-3) | Potency (SKOV3) | activity, negative = cell killing [1, 8] 0.44% | Potency (astro)
active: Potency ([1]; tumour line B) 17.8 µM

COCc1c(C(C)C)nc(C(C)C)c(/C=C/[C@@H](O)C[C@@H](O)CC(=O)O)c1-c1ccc(F)cc1
active: Potency (CAOV3) 7.08 µM | Potency (HeLa) 1.78 µM | Potency (OV90) 1.78 µM | Potency (PA-1) 2.82 µM | Potency (Tov-21-G) 7.08 µM | Potency (Tov112D) 3.16 µM | Potency (astro) 0.1 µM
inactive: Potency (CASKI)

CC(C)(C)CC(C)(C)c1ccc(O)c(Cc2ccc(Cl)cc2Cl)c1
inactive: Potency (CAOV3) | Potency (CASKI) | Potency (JEG-3) | Potency (OV90) | Potency (PA-1) | Potency (Tov-21-G) | Potency (Tov112D)
active: Potency (astro) 22.4 µM

CN1CCCC(CC2c3ccccc3Sc3ccccc32)C1 (centres undefined)
inactive: Potency (CASKI) | Potency (Es-2) | Potency (HeLa) | Potency (Hek293T) | Potency (JEG-3) | Potency (PA-1) | Potency (Tov-21-G) | Potency (Tov112D) | activity, negative = cell killing [1, 5] 5.58%
active: Potency ([1]; tumour line A) 2.24 µM | Potency ([1]; tumour line B) 12.6 µM

CN1CCC(=C2c3ccccc3Sc3ccccc32)CC1
inactive: Potency (CASKI) | Potency (Es-2) | Potency (HeLa) | Potency (Hek293T) | Potency (JEG-3) | Potency (PA-1) | Potency (Tov-21-G) | Potency (Tov112D)
active: Potency (astro) 11.2 µM

COc1c(C)c2c(c(O)c1C/C=C(\C)CCC(=O)O)C(=O)OC2
active: Potency (Es-2) 2.82 µM | Potency (PA-1) 0.282 µM | Potency (Tov-21-G) 1 µM
inactive: Potency (CAOV3) | Potency (JEG-3) | activity, negative = cell killing [1, 5] -18.6%

Nc1ccc(C(=O)Nc2ccccc2N)cc1
inactive: Potency (CAOV3) | Potency (CASKI) | Potency (Hek293T) | Potency (JEG-3) | Potency (SKOV3) | Potency (Tov112D)
active: Potency (PA-1) 11.2 µM

CC(=O)OCC(=O)[C@@]12OC(C)(C)O[C@@H]1C[C@H]1[C@@H]3C[C@H](F)C4=CC(=O)C=C[C@]4(C)[C@@]3(F)[C@@H](O)C[C@@]12C
inactive: Potency (CASKI) | Potency (Es-2) | Potency (HeLa) | Potency (Hek293T) | Potency (JEG-3) | Potency (OV90) | Potency (PA-1) | Potency (SKOV3) | Potency (Tov-21-G) | Potency (Tov112D) | activity, negative = cell killing [1, 5] -14.9% | activity, negative = cell killing [1, 6] -15.5% | activity, negative = cell killing ([1]; at 21.3 µM (top of the series), tumour line A) -1.98% | Potency [2]

NC(=NCCCCCCN=C(N)/N=C(\N)Nc1ccc(Cl)cc1)/N=C(\N)Nc1ccc(Cl)cc1
active: Potency (PA-1) 15.8 µM | Potency (astro) 11.2 µM
inactive: Potency (CASKI) | Potency (Es-2) | Potency (JEG-3) | Potency (Tov-21-G) | Potency (Tov112D) | outcome [3]

CC(C)COC(=O)OCN1C(=O)CN(CCN2CC(=O)N(COC(=O)OCC(C)C)C(=O)C2)CC1=O
inactive: activity, negative = cell killing [1, 7] -7.7% | activity, negative = cell killing [1, 8] -16.2% | activity, negative = cell killing [1, 9] -10.8% | activity, negative = cell killing [1, 10] -11%

CC1(C)CCC(NC(=O)[C@@H](N)CCC(=O)O)CC1
inactive: activity, negative = cell killing [1, 7] -9.8% | activity, negative = cell killing [1, 8] -20.2% | activity, negative = cell killing [1, 9] -26.1% | activity, negative = cell killing [1, 10] -24.2% | Potency (astro)

C[N+]1(CCCCC[N+]2(C)CCCC2)CCCC1
inactive: activity, negative = cell killing [1, 7] 0.364% | activity, negative = cell killing [1, 8] -0.863% | activity, negative = cell killing [1, 9] -3.4% | activity, negative = cell killing [1, 10] -6.31% | Potency (astro)

COc1ccc(/C=C/C(=O)c2ccc(OC)cc2OC)cc1
active: Potency (SKOV3) 2.24 µM | Potency ([1]; tumour line A) 35.5 µM | Potency ([1]; tumour line D) 12.6 µM
inactive: Potency (Es-2) | Potency (HeLa) | Potency (Hek293T) | Potency (JEG-3) | Potency (Tov-21-G) | Potency (Tov112D) | activity, negative = cell killing [1, 10] -59.7%

Cc1ccccc1C(=O)Nc1ccc(C(=O)N2CCCC(N(C)C)c3ccccc32)cc1 (centres undefined)
inactive: Potency (JEG-3) | Potency (OV90)
active: Potency (Tov112D) 8.91 µM

N[C@@H](Cc1cnc[nH]1)C(=O)O
inactive: activity, negative = cell killing [1, 7] -11.3% | activity, negative = cell killing [1, 8] -9.45% | activity, negative = cell killing [1, 10] -12.5% | Potency (astro)

O=C1CCC(c2ccc(-n3ccnc3)cc2)=NN1
inactive: activity, negative = cell killing [1, 7] -6.09% | activity, negative = cell killing [1, 8] -6.36% | activity, negative = cell killing [1, 10] -27.3% | Potency (astro)

CCCCC(CC)CN=C(N)NC(N)=NCCCCCCN=C(N)NC(N)=NCC(CC)CCCC (centres undefined)
active: Potency (HeLa) 17.8 µM | Potency (OV90) 20 µM | Potency (PA-1) 10 µM | Potency (Tov-21-G) 17.8 µM | Potency (astro) 11.2 µM | Potency [2] 22.2 µM [Viability]

N[C@H](CO)C(=O)O
inactive: activity, negative = cell killing [1, 7] 4.31% | activity, negative = cell killing [1, 8] -24.3% | activity, negative = cell killing [1, 10] 2.37%
